BRCA1 expr act: increases BRCA1 expression. MCF7-BRCA1-FFLuc reporter, luminescence, 48 h; response scale: scaled: vehicle 0%, 10 µM genistein 100%. 1.1% of 380,000 active. Potency, µM (highest dose often 46.1 µM), for inactives: at the highest dose activation, actives largely listed as activators. AID 624202; also: nearly all actives have a fitted effect of over 80% in size
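Compounds are tested at multiple concentrations on MCF7 BRCA1-luciferase reporter cells seeded at 2000 per well; after 48 h, a single luminescence end-point is taken and curves fitted to the normalized data.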
Tb PFK inh: T. brucei PFK enzyme inhibition | 0.17% of 330,000 active | Potency, µM (top dose mostly 57.5 µM), for the others: at the top dose activity, negative = inhibition, hits mostly inhibitors | O15648 | T. brucei PFK, ADP-Glo luminescence;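 also: 0% = uninhibited 1x PFK enzyme wells and -100% = no-enzyme wells; nearly all actives have a fitted effect of over 60% in size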
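PFK 1.25 nM, F6P 0.5 mM, ATP 0.1 mM, 0.1 M TEA pH 8.0, 5 mM MgCl2, 0.01% Tween20, 0.1% BSA; 45 min RT. ADP-Glo readout. qHTS titration up to 57 uM; curves fitted, compounds curve-classed.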
VDR inh: blocks the human vitamin D receptor; P11473; VDR-SRC2-3 peptide fluorescence polarization, 2 h; Potency, µM, inactives show max response, negative = inhibition, actives largely listed as inhibitors; 0.93% of 400,000 active; AID 504847; also: % is scaled to controls: 0 for no effect and ±100 for the full control effect
Target sequence (P11473 whole entry, looked up): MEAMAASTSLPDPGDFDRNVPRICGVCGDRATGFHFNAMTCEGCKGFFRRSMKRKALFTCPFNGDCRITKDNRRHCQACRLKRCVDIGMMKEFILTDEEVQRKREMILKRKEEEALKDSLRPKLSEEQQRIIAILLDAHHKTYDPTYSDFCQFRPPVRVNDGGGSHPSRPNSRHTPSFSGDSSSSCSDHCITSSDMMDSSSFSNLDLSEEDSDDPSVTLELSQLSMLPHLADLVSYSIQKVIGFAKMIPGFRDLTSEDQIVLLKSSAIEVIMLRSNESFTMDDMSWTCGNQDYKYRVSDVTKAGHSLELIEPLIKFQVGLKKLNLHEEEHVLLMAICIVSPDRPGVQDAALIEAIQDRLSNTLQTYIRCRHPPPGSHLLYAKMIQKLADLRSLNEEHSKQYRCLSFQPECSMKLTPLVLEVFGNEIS
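Two reagent solutions held at 4 deg C in the dark were dispensed, compounds pinned at 23 nl, and the mixture incubated 2 h at room temperature. Read-out: fluorescence polarization of VDR–SRC2-3 peptide binding.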
PLK1 PBD block: PLK1 (human) polo-box domain binding inhibition. P53350. Plk1 PBD binding of FITC phosphopeptide, fluorescence polarization. Potency, µM, for inactives: max response, negative = inhibition, actives largely listed as inhibitors. 2.8% of 360,000 active. AID 720504; also: series mostly up to about 57 µM; % is scaled to controls: 0 for no effect and ±100 for the full control effect; nearly all actives have a fitted effect of over 65% in size
* = called active by the depositor; ? = inconclusive; nt = not tested or not shown. Shown are actives, neighbours in structure and some others; about 3.9% of the full set was active somewhere. Calls follow the shape of the dose curve; as a rule, active = well fitted curve in the direction sought with a large enough effect; inconclusive = small, poorly fitted or top-dose-only effect, or another doubt; inactive = no such curve, though single readings can be large; an effect the other way counts as inactive or inconclusive. Potency is read from the fitted curve at half-maximal effect.

SMILES	BRCA1 expr act	Tb PFK inh	VDR inh	PLK1 PBD block
CN1CCCN(C(=O)COc2ccc(Br)cc2)CC1	12.3%	-3.7%	-15.8%	-6.3%
CN1C[C@@H](C(=O)N[C@@]2(C)O[C@]3(O)C4CCCN4C(=O)[C@@H](Cc4ccccc4)N3C2=O)C=C2c3cccc4[nH]cc(c34)C[C@@H]21 (some centres undefined)	nt	nt	14.1µM*	nt
c1ccc(N2CCCC3(CCNCC3)C2)nc1	nt	nt	50.1µM*	nt
C[C@@H]1O[C@@H](O[C@H]2C[C@@H](O)[C@]3(CO)[C@@H]4C(CC[C@]3(O)C2)[C@@]2(O)CC[C@H]([C@@H]3COC(=O)C3)[C@@]2(C)C[C@H]4O)[C@H](O)[C@H](O)[C@H]1O (some centres undefined)	nt	nt	-0.6%	nt
Cc1cccc(N2C(=O)NC(=O)/C(=C/c3ccc(N4CCOCC4)cc3)C2=O)c1	-0.9%	3.0%	-13.3%	11.9µM*
CCN(CC)c1ccc(/C=C2/C(=O)NC(=O)N(Cc3ccco3)C2=O)cc1	22.8%	-2.0%	?	?
O=c1c2ccccc2nc(/C=C/c2cccc3ccccc23)n1-c1ccccc1Cl	nt	nt	10.4%	nt
CCN1CCN(CC(=O)c2c(C)n(Cc3ccccc3)c3ccc(OC)cc23)CC1	-37.8%	1.3%	?	21.2µM*
CN(CCc1ccc(Cl)c(Cl)c1)[C@@H]1CCCC[C@@H]1N1CCCC1	nt	nt	-1.8%	nt
O=C(O)c1ccccc1-c1c2cc(Br)c(=O)cc-2oc2[c]([Hg])c(O)c(Br)cc12	nt	nt	2.24µM*	nt
NCC(N)C(=O)c1ccccc1 (centres undefined)	nt	nt	-10.4%	nt
CN1CCN(Cc2cc(C(C)(C)C)c(O)c(C(C)(C)C)c2)CC1	-9.9%	-5.0%	-29.4%	23.8µM*
COc1cc(/C=C2/C(=O)NC(=O)N(c3ccccc3)C2=O)ccc1O	-22.7%	15.9%	-13.5%	8.44µM*
CN1C(=O)C(=Cc2cccnc2)C(=O)N(C)C1=O	-16.6%	-5.0%	?	16.8µM*
Cc1cc(C)n(-c2ccc(NN=C(C#N)C#N)cc2)n1	-16.3%	-3.3%	28.2µM*	-16.3%
Cc1ccc(N2C(=O)NC(=O)/C(=C\c3ccc(N4CCOCC4)cc3)C2=O)cc1	19.1%	1.9%	?	5.97µM*
Cc1cccc(Cn2cccc(C(=O)Nc3nnc(C)s3)c2=O)c1	0.0%	nt	3.5%	nt
Cc1cccc(N2CCC3(CC2)C(=O)NC(=O)NC3=O)c1	12.1%	nt	-2.8%	-5.4%
CCCOc1ccc(C(=O)NC(=S)N2C[C@H]3C[C@H](C2)c2cccc(=O)n2C3)cc1	12.0%	-7.0%	-18.3%	26.7µM*
CC(=O)Nc1cc(-c2ccc(C(=O)NC3CC3)cc2)cn2c(-c3ccc(F)c(Cl)c3)cnc12	-41.1%	nt	nt	?
CC(C)c1ccc(NC(=O)CN2C(=O)CN=C(c3ccccc3)c3ccccc32)cc1	nt	nt	-5.4%	nt
CCOc1cc(OP(=S)(OC)OC)nc(CC)n1	nt	nt	22.4µM*	nt
COc1ccc(-n2c(-c3ccc(C)cc3)nc3ccccc3c2=O)cc1	25.1%	-0.8%	-13.5%	4.9%
C[C@H](NC(C)(C)C)C(=O)c1cccc(Cl)c1	nt	nt	10.0%	nt
CC(=O)OC1CC2C(C)(C)C(O)C=C[C@@]2(C)C2CC[C@]3(C)C(=CC(=O)OC3c3ccoc3)[C@]12C (some centres undefined)	nt	nt	25.1µM*	nt
SMILES	BRCA1 expr act	Tb PFK inh	VDR inh	PLK1 PBD block
CCCCCC1C(=O)O[C@H](C)[C@@H](NC(=O)c2cccc(NC=O)c2O)C(=O)OC(C)C1OC(=O)CC(C)C (some centres undefined)	nt	nt	-3.2%	nt
COCCN1C(=O)NC(=O)/C(=C\c2ccc(F)cc2)C1=O	-18.6%	3.4%	-18.0%	13.4µM*
O=C(O)CCCCC1SCC2NC(=O)NC21 (centres undefined)	8.6%	0.4%	6.1%	-11.1%
CCCCn1c(N)c(C(=O)NCc2cccs2)c2nc3ccccc3nc21	-26.0%	-2.0%	89.1µM*	-10.4%
O=C1NC(=O)N(Cc2ccc(F)cc2)C(=O)/C1=C\c1ccc(N2CCCC2)cc1	2.1%	-2.4%	79.4µM*	1.5µM*
CC1CC(Cl)CCC1C(=O)OC(C)(C)C (centres undefined)	nt	nt	15.8%	nt
CC[C@@]1(c2ccc(N)cc2)CCC(=O)NC1=O	nt	nt	10.3%	nt
